FMDV inh = High Throughput Screening for Foot and Mouth Disease Virus Antivirals | Potency, µM (top dose mostly 57.9 µM), usual class: inhibitors | FMDV antiviral cell-based qHTS | 410,000 tested, 1.2% active; calls by dose curve; tested in HEK293T cells; further: read-out not given here; nearly all actives have a fitted effect of over 45% in size
VACV mCherry inh = qHTS for Stage-Specific Inhibitors of Vaccinia Orthopoxvirus: mCherry Reporter Primary qHTS; Vaccinia virus mCherry reporter infection, fluorescence; Potency, µM (highest dose often 36.5 µM), actives largely listed as inhibitors; 310,000 tested, 0.63% active; calls by dose curve; tested in A549 cells; further: nearly all actives have a fitted effect of over 35% in size
HCMV inh = qHTS Assay for inhibitors of the human cytomegalovirus (HCMV) | HFF cells, HCMV-luciferase reporter, 72 h; stronger effect = lower value | 410,000 tested, 4.5% active | activity change, negative = inhibition, % at 57.5 µM | AID 1259415, 2018; in the data active means activity change below about -60%; inconclusive means no clear call, values can overlap the other calls; inactive means above about -39%
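Luciferase read-out from HCMV-luciferase-infected HFFs (MOI 1 PFU/cell) 72 h post infection at 37C; compounds added after 16 h cell attachment; activity normalized between buffer-only basal and Salinomycin (10uM) inhibitor controls.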
Marburg entry inh = qHTS for inhibitors of binding or entry into cells for Marburg Virus; Potency, µM (doses to about 37.8 µM), hits mostly inhibitors; Marburg virus pseudotyped entry inhibition, cell reporter; 300,000 tested, 1.8% active; calls by dose curve; tested in HEK293 cells
Lassa entry inh = qHTS for Inhibitors of binding or entry into cells for Lassa Virus; Lassa virus pseudotype entry inhibition, cell reporter; Potency, µM (top dose mostly 37.9 µM), most hits filed as inhibitors; 300,000 tested, 1.2% active; calls by dose curve; tested in HEK293 cells; further: nearly all actives have a fitted effect of over 50% in size
Vaccinia Venus = qHTS for Stage-Specific Inhibitors of Vaccinia Orthopoxvirus: Venus Reporter Primary qHTS; Vaccinia virus Venus reporter expression, fluorescence; 330,000 tested, 0.46% active; Potency, µM (top dose mostly 36.5 µM), hits mostly inhibitors; calls by dose curve; tested in A549 cells; further: nearly all actives have a fitted effect of over 30% in size
Hits are given with their value; – = inactive; ? = inconclusive; · = no result given; ! = a repeat was not active; [ ] = another dose, or the depositor's remark. A selection: hits, their analogues and other compounds. The true share with any hit is near 6.5%.

SMILES	FMDV inh	VACV mCherry inh	HCMV inh	Marburg entry inh	Lassa entry inh	Vaccinia Venus
CNS(=O)(=O)c1cn(CC(=O)N2CCN(c3ccccc3OC)CC2)cc1S(=O)(=O)NC	–	–	–	·	–	–
COc1ccc(S(=O)(=O)N2CCc3ccccc32)cc1C(=O)OCc1c(C)noc1C	–	–	–	3.55µM	18.3µM	–
Cc1ccnc(NCc2cc(Cl)cc(Cl)c2O)c1	–	–	–	·	·	–
COCCNC(=O)Cc1c(C)c2c(cc(C)c3c(C(C)(C)C)coc32)oc1=O	?	?	-61.2	?	?	?
CCN(Cc1ccccc1)S(=O)(=O)c1ccc(C(=O)Nc2nnc(-c3ccccc3OC)o2)cc1	–	–	-60.8	?	?	–
COc1ccc(C2=CC(=O)N(Nc3ccccc3)C2=O)cc1	?	–	–	?	–	–
O=C(CSc1ccc(Cl)cc1)Nc1ccc(N2CCN(C(=O)c3ccco3)CC2)cc1	20µM	·	–	?	–	–
Cc1cc(NC(=O)NCc2ccc3c(c2)CCN3C(=O)c2ccccc2)ccc1Br	–	–	–	·	–	?
COc1cc([C@@H]2c3cc4c(cc3C(O[C@@H]3O[C@@H]5COC(c6cccs6)O[C@H]5[C@H](O)[C@H]3O)C3COC(=O)[C@@H]32)OCO4)cc(OC)c1O (some centres undefined)	–	2µM	·	·	·	?
COc1cc(NC(=S)NC(=O)CCc2ccccc2)cc(OC)c1	–	–	-84	–	–	–
O=C(N[C@H]1CC[C@@]23CCCN2C(=O)CCC[C@H]3[C@H]1Cc1ccccc1)c1cccnc1	·	·	–	·	·	·
COC(=O)c1cc(NC(=O)c2c(F)c(F)c(F)c(F)c2F)cc(C(=O)OC)c1	–	–	-63	?	?	–
Oc1ccc(C[C@H]2CNC(=S)N2CC2CCCN2C[C@H](Cc2ccccc2)N2C[C@H](Cc3ccc(O)cc3)N(CC3CCCCCC3)C2=S)cc1 (some centres undefined)	?	?	-63	·	·	?
CN(C)c1cccc(C(=O)N[C@H]2CC[C@@]34CCCN3C(=O)CCC[C@H]4[C@H]2Cc2ccccc2)c1	·	·	–	·	·	·
O=C1NC(=O)c2cc(NC(=O)c3cccc4ccccc34)ccc21	–	–	-84.9	·	·	–
Cc1cc(OC(=O)c2ccco2)c2c3c(c(=O)oc2c1)CCCC3	?	–	-67	11µM	?	–
Cc1ccc2nc(NC(=O)c3cccs3)sc2c1	–	–	–	3.16µM	2.51µM	?
Cc1nc2c(c(C)c1CCC(=O)NCc1ccc(F)cc1)c(=O)n(C)c(=O)n2C	–	–	–	–	–	–
Cc1ccc(CCNC(=O)C2CCCN(S(=O)(=O)c3ccc4c(c3)oc(=O)n4C)C2)cc1 (centres undefined)	–	–	–	–	–	–
CC(CCc1ccccc1)NC(=S)NC(=O)c1ccco1 (centres undefined)	–	–	–	–	?	–
CCOC(=O)C1C(=O)C=C(c2ccccc2)CC1c1ccccc1 (centres undefined)	–	–	–	?	?	–
CC(c1ccc(N(C)C)cc1)c1ccnc2ccccc12 (centres undefined)	·	–	·	·	·	–
O=c1c2ccccc2nc(COc2ccccc2)n1/N=C/c1ccc(O)c(O)c1	–	·	–	–	·	·
CCCn1c2ccccc2c2cnn(CC(=O)N3CCOCC3)c(=O)c21	–	·	–	·	·	·
Cc1ccc(-c2csc(N/N=C/c3ccco3)n2)cc1	–	–	–	?	?	–
SMILES	FMDV inh	VACV mCherry inh	HCMV inh	Marburg entry inh	Lassa entry inh	Vaccinia Venus
O=C(Cc1ccc(OCC2CCCCC2)cc1)NO	·	–	·	·	·	–
CC(C)(C)c1ccc(C(=O)Nc2ccc(NC(=O)c3ccco3)cc2)cc1	·	–	-83.3	–	–	?
CSc1ccc(-c2cc(=O)c3ccccc3o2)cc1	–	–	-72	?	–	–
CCN(CC)CCCNC(=O)CCc1c(C)nc2c(c1C)c(=O)n(C)c(=O)n2C	–	–	-65	–	–	–
CCn1c(/C=C/Nc2ccccc2)[n+](CC)c2cc(Cl)c(Cl)cc21	–	–	–	13µM	?	–
O=C(Nc1ncc(S(=O)(=O)c2ccc([N+](=O)[O-])cc2)s1)c1ccccc1F	–	–[7.34 µM]	–	·	·	–[7.34 µM]
C(=N\Nc1nc(-c2ccccc2)cs1)/c1ccncc1	–	–	–	–	?	–
Cc1noc(/C=C/N(C)C)c1S(=O)(=O)N1CCCC(C(=O)NCc2ccc(Cl)cc2)C1 (centres undefined)	–	–	–	?	–	–
Nc1c(C(=O)NCc2ccco2)c2nc3ccccc3nc2n1CCc1ccccc1	–	·	-69	–	?	·
CC12C(=O)OC(=O)C1(C)C1CCC2O1 (centres undefined)	?	–	·	3.3µM	2.9µM	–
Cc1ccc(C)c(NC(=O)CN(C)C(=O)[C@@H](NC(N)=O)C(C)C)c1	–	–	–	–	–	–
CN1CCN(C2=C(NS(=O)(=O)c3cccs3)C(=O)c3ccccc3C2=O)CC1	–	18µM	–	?	?	10µM
O=C(/C=C/c1ccco1)Nc1ccccn1	–	–	–	?	?	–
COc1ccc(-c2cc(C(F)F)n3ncc(C(=O)n4ccnc4C)c3n2)cc1	14.1µM	–	–	?	–	?
COc1ccc(C(=O)/C=C/c2ccc(N3CCCCC3)c([N+](=O)[O-])c2)cc1	–	–	–	–	–	–
N#CCc1ccc(NS(=O)(=O)c2ccc(C3CCCCC3)cc2)cc1	–	–	-64	?	–	–
COc1ccc(/C=N/OCC(=O)NC(c2ccccc2)c2ccccc2)cc1OC	7.1µM	?	-66	?	?	?
O=C(Nc1ccccc1)Nc1cc([N+](=O)[O-])ccc1F	–	–	?	–	?	–
Cc1nn(-c2ccccc2)c(C)c1-c1nnc(-c2c(C)nn(-c3ccccc3)c2C)o1	32µM	–	–	?	?	–
Cc1ccccc1NC(=O)c1cc(C(=O)c2cc(Cl)ccc2O)cn(-c2ccccc2C)c1=O	?	?	-65.2	?	?	?
O=C(c1cc(-c2ccc(O)cc2)on1)N1CCN(c2ccc(F)cc2)CC1	–	–	-63	·	·	–
NC(=Nc1ccc(N)cc1)C(N)=Nc1ccc(N)cc1	–	?	-65	?	–	–
Fc1ccc(Nc2nc(-c3ccoc3)nc3ccccc23)cc1	–	·	·	·	·	·
CN(C)c1ccc(NC(=O)CN2CCC(O)(c3ccccc3)CC2)cc1	–	–	–	–	–	–
C[C@]12C=CC(=O)C=C1CC[C@@H]1C2=CC[C@]2(C)[C@@H](C(=O)CN3CCN(c4cc(N5CCCC5)nc(N5CCCC5)n4)CC3)CC[C@@H]12	–	1µM	?	5.6µM	–	?
C[C@@H]1CCC(=O)N(CC[C@H](Oc2ccccc2)c2ccccc2)CC1	–	–	-64	·	·	–
CCOC(=O)c1cc(-c2ccccc2)n(CCCC(=O)Nc2cccc(C)c2C)c1C	–	–	–	·	–	–

Assay outcomes from PubChem BioAssay.
